# Measurements: PubChem BioAssay (NCI)
# Compounds without any hit were thinned out: in the full panel of roughly 79,000, 15% have a hit. Active and inactive are the calls of the source. No stated cut-off is given here; in the data, active means growth inhibition above about 70%; inactive means the rest.
# Assay: NCI Yeast Anticancer Drug Screen. Data for the mlh1 rad18 strain (AID 175)
# Details: S. cerevisiae mlh1 rad18 strain growth inhibition; at 50.0 µM; stronger effect = higher value
# Summary of the method: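 Steps: expose repair-defective yeast to compound; measure growth; express inhibition against vehicle-treated controls.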
row,Compound,growth inhibition
1,CCCCCC(C1SC(=S)NC1=O)C1SC(=S)NC1=O (stereo not given),81.8% (active)
2,CC(C)C1=CC2=CC(=O)C3C(C)(C)CCCC3(C)C2=C(O)C1=O (stereo not given),87.5% (active)
3,CCOC(=O)C[n+]1c(C)sc2ccccc21,19.2% (inactive)
4,OCc1c(-c2cccc3ccccc23)sc(-c2cccc3ccccc23)c1CO,88.4% (active)
5,CC1=C(C#N)C(=O)OC1(C)C(CC(=O)c1ccccc1)c1ccccc1 (stereo not given),1.85% (inactive)
6,O=c1oc2c3ccc4ccccc4c3n(CCCN3CCCCC3)c2c2ccccc12,87.3% (active)
7,Cc1cc(NC(=S)SCc2ccc(F)cc2)ccc1Br,91.4% (active)
8,Cc1ccc(C2C(O)=C(c3ccccc3)Sc3ccc(C)cc32)cc1 (stereo not given),31.4% (inactive)
9,COC(=O)/C=C1/OC(c2ccccc2)=CC1=O,86.2% (active)
10,COc1ccccc1NC(=O)CC(=O)N1N=C(c2ccccc2)C(N=Nc2ccc(Cl)cc2)C1=O (stereo not given),-8.05% (inactive)
11,CC(=O)NC1=C(Nc2ccc(-c3ccc(NC4=C(NC(C)=O)C(=O)c5ccccc5C4=O)cc3)cc2)C(=O)c2ccccc2C1=O,99.3% (active)
12,CCCCCCC(O)CCOC(C)=O (stereo not given),-1.6% (inactive)
13,CCn1nc(-c2ccccc2)c2c1N(C)c1ccccc1-n1c(-c3ccccc3)nnc1-2,99.2% (active)
14,CC1(CCC(=O)O)c2ccc3ccccc3c2Oc2c1ccc1ccccc21,94.8% (active)
15,CCN1/C(=C\c2cc(C)nc(-c3ccccc3)[n+]2C)C=Cc2ccccc21,98.7% (active)
16,Cc1ccccc1N1C(=O)c2ccccc2C1=O,84% (active)
17,O=C(Oc1ccccc1)C1CCCCC1C(=O)Oc1ccccc1 (stereo not given),31.8% (inactive)
18,Cc1cccc2c1C1c3c(C)cccc3C(O)CC1CC2O (stereo not given),39.8% (inactive)
19,CC(C)c1cc2c(cc1O)C(O)C1(O)CCCC(C)(C)[C@H]1CC2 (stereo not given in full),91.8% (active)
20,C/C=C/c1ccc(OCC(=O)O)c(OC)c1,98% (active)

row,Compound,growth inhibition
1,Nc1ccc(S(=O)(=O)NCc2nccs2)cc1,70.5% (active)
2,N#CC(NNC(=O)c1ccccc1O)c1c(O)ccc2ccccc12 (stereo not given),51.5% (inactive)
3,Oc1ccc(Cl)cc1Cc1cc(Cl)cc(Cc2cc(Cl)ccc2O)c1O,95.8% (active)
4,O=C1CN(CCN2CCOCC2)CC(=O)N2Cc3ccccc3CN12,44.2% (inactive)
5,CC1CCC(SC2CC(=O)CCC2=O)CC1 (stereo not given),98.6% (active)
6,Clc1ccc(OCC2CO2)c(Cl)c1 (stereo not given),96.8% (active)
7,CN=C(N)N/N=C(\C)c1ccc2c(ccc3ccccc32)c1,91.7% (active)
8,Cc1cc(O)c(/C=N/c2nc(-c3cccc([N+](=O)[O-])c3)cs2)c(=O)o1,63.6% (inactive)
9,COc1cccc2c1OC(c1ccc(Cl)cc1)C([N+](=O)[O-])=C2 (stereo not given),84% (active)
10,COc1ccc(C(=O)C2C(=O)C(=O)OC2C2OC(=O)C(=O)C2C(=O)c2ccc(OC)cc2)cc1 (stereo not given),-15.7% (inactive)
11,CCCCCCCCCCCCCCCCOc1ccc(S(=O)(=O)N/N=c2/sc3ccc(S(=O)(=O)O)cc3n2C)cc1C(=O)O,73.4% (active)
12,O=C(Nc1ccc(F)cc1)N1CCCCC1,33.1% (inactive)
13,C[CH2][Sn]([CH2]C)([O]C(=O)c1cc(OC)c(OC)c(OC)c1)[O][Sn]([CH2]C)([CH2]C)[O]C(=O)c1cc(OC)c(OC)c(OC)c1,61% (inactive)
14,C/C(O)=C(/C=N/C(=S)Nc1ccc(S(N)(=O)=O)cc1)C(=O)Nc1ccccc1C,89.4% (active)
15,CC(C)CC(N)C(=O)NNc1ccccc1 (stereo not given),98% (active)
16,CCC(C(c1ccc(Cl)cc1)c1ccc(Cl)c(Cl)c1)[N+](=O)[O-] (stereo not given),5.3% (inactive)
17,O=C(O)c1nc2cc(C(F)(F)F)ccc2nc1Nc1ccc(F)cc1,42.9% (inactive)
18,Nc1nc(-c2ccccn2)cc2cc(Cl)ccc12,13.9% (inactive)
19,CC1(c2ccccc2)NC(=O)N(CC(=O)N(c2ccccc2)c2ccccc2)C1=O (stereo not given),52.1% (inactive)
20,O/N=C(/Cc1ccccc1)c1ccc2c(c1)OCO2,2.95% (inactive)
